Source: PubChem BioAssay (Tox21)
A number with no mark means an inactive call. Results filed as inconclusive are left out. A call without a number means that no potency is given here. Activity calls are given as the source filed them. Unless noted, calls come from the whole dose curve.

What was measured:
[1] = Nuclear factor erythroid 2-related factor 2/antioxidant responsive element (Nrf2/ARE) small molecule agonists: luciferase reporter gene qHTS assay in human keratinocytes (AID 1919969); note: nearly all actives have a fitted effect of over 35% in size; note: potency is the fitted concentration of half-maximal effect
[2] = target: Gonadotropin-releasing hormone receptor (Homo sapiens) (UniProt P30968); assay: Human gonadotropin-releasing hormone receptor (GnRHR) small molecule agonists, calcium flux assay in GnRHR-HEK293 cells (AID 1920063); note: nearly all actives have a fitted effect of over 35% in size; note: potency is the fitted concentration of half-maximal effect
Procedure, shortened: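 Compounds dissolved in DMSO are pin-transferred onto dye-loaded GnRHR-HEK293 cells, which were seeded 18 h before at 37 C/5% CO2. Calcium signal is read as fluorescence intensity at 1 s intervals for 3 min.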

[3] = target: KiSS-1 receptor (Homo sapiens) (UniProt Q969F8); assay: Human kisspeptin (KISS1R) small molecule agonists, calcium flux assay in KISS1R-HEK293 cells (AID 1920064; active = well fitted activation curve with a large enough effect in the repeat runs; note: potency is the fitted concentration of half-maximal effect)
Procedure, shortened: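 Cell line: HEK293, stable human KISS1R. Dye loading 1 h at 37 C after 18 h culture. Read: kinetic fluorescence, 480/540 nm, 3 min at 1 s intervals.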

[4] = G protein-coupled receptor (GPCR) small molecule agonists, calcium flux assay: HEK293 wild type cell line counter screen (AID 1920065); note: potency is the fitted concentration of half-maximal effect
Procedure, shortened: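 Tox21 10K compounds, 15 concentrations each in triplicate, pin-transferred in DMSO onto dye-loaded cells; kinetic read at 480/540 nm for 3 min, 1 s intervals.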

[5] = p53 small molecule agonists, cell-based qHTS assay with human liver microsomes: qHTS cell viability counter screen (AID 1963579); note: nearly all actives have a fitted effect of over 45% in size; note: potency is the fitted concentration of half-maximal effect
Procedure, shortened: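 Viability of p53RE-bla cells is measured as CellTiter-Glo luminescence following a 16 h, 37 C incubation with compound, liver microsomes from human donors and NADPH.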

[6] = p53 small molecule agonists, cell-based qHTS assay with rat liver microsomes: qHTS cell viability counter screen (AID 1963580); note: nearly all actives have a fitted effect of over 45% in size; note: potency is the fitted concentration of half-maximal effect
Procedure, shortened: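 Rat liver microsome (0.5 mg/mL final) and NADPH (0.5 mg/mL final) co-incubation with compounds for 16 h at 37 C on HCT-116 p53RE-bla cells; cytotoxicity taken from intracellular ATP luminescence.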

[7] = p53 small molecule agonists, cell-based qHTS assay: qHTS cell viability counter screen (AID 1963581); note: nearly all actives have a fitted effect of over 45% in size; note: potency is the fitted concentration of half-maximal effect
Procedure, shortened: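 ATP content measured by luminescence in HCT-116 p53RE-bla cells treated 16 h at 37 C, same wells as the reporter screen.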

[8] = p53 small molecule agonists, cell-based qHTS assay (AID 1963582; active = well fitted activation curve with a large enough effect in the signal ratio in the repeat runs, not every such curve was filed as active; the % refers to the signal ratio)
Procedure, shortened: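 16 h compound exposure (37 C) of p53 response element–bla cells, preceded by 5 h recovery at 37 C/5% CO2; read-out via LiveBLAzer B/G FRET substrate, 2 h RT, fluorescence intensity.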

[9] = target: 5-hydroxytryptamine receptor 2A (Homo sapiens) (UniProt P28223); assay: 5-hydroxytryptamine receptor 2A (HTR2A) small molecule agonists, cell-based qHTS assay (AID 1963587); note: nearly all actives have a fitted effect of over 30% in size; note: potency is the fitted concentration of half-maximal effect
Procedure, shortened: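 Kinetic calcium-flux fluorescence (2 min, 1 sec intervals) after compound addition in agonist mode. HTR2A-CHO cells were cultured 18 h, then dye-loaded 1 h at 37 C.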

[10] = target: Muscarinic acetylcholine receptor M1 (Homo sapiens) (UniProt P11229); assay: Cholinergic receptor muscarinic 1 (CHRM1) small molecule antagonists, cell-based qHTS assay (AID 1963588); note: nearly all actives have a fitted effect of over 40% in size
Procedure, shortened: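 Compounds were tested at 15 concentrations in three independent runs. Dye-loaded CHRM1-CHO cells were exposed 5 min at room temperature before stimulation by acetylcholine added at 50nM. Intracellular calcium was read kinetically on FDSS for 3 min.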

[11] = target: Muscarinic acetylcholine receptor M1 (Homo sapiens) (UniProt P11229); assay: Cholinergic receptor muscarinic 1 (CHRM1) small molecule agonists, cell-based qHTS assay (AID 1963589); note: nearly all actives have a fitted effect of over 35% in size; note: potency is the fitted concentration of half-maximal effect
Procedure, shortened: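 Homogeneous fluorescence calcium flux, agonist mode. Human M1-expressing CHO cells; compound dosed at 15 concentrations, three independent runs; signal sampled every 1 sec.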

[12] = cAMP Responsive Elements (CRE) small molecule antagonists, cell-based qHTS assay (AID 1963591; active = well fitted inhibition curve with a large enough effect in the signal ratio in the repeat runs, not every such curve was filed as active; the % refers to the signal ratio; note: potency is the fitted concentration of half-maximal effect)
Procedure, shortened: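 First, CRE-bla HEK293T cells settled 18 h at 37 C. Next, compound and 0.25 uM final NKH477 were applied for 3 h. Last, LiveBLAzer B/G substrate was loaded for 2 h at room temperature.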

[13] = target: Beta-2 adrenergic receptor (Homo sapiens) (UniProt P07550); assay: Adrenergic beta2 receptor (ADRB2) small molecule agonists, cell-based qHTS assay (AID 1963593);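 note: CHO cells stably overexpressing human ADRB2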
Procedure, shortened: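 CHO cells stably over-expressing ADRB2 were plated overnight at 37C, then dosed with compounds plus a stimulation mix containing 100uM IBMX and 25uM Ro-20-1724 for 0.5hr at room temperature. cAMP was measured by HTRF competition, 1hr.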

[14] = target: 5-hydroxytryptamine receptor 2A (Homo sapiens) (UniProt P28223); assay: 5-hydroxytryptamine receptor 2A (HTR2A) small molecule antagonists, cell-based qHTS assay (AID 1963586); note: nearly all actives have a fitted effect of over 45% in size
Procedure, shortened: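 CHO cells stably expressing human HTR2A were plated for 18 h at 37 C, then loaded with calcium dye for 1 h. Compounds were preincubated 5 min at room temperature before DOI (4 nM solution) was added. Kinetic fluorescence was read for 3 min.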

[15] = cAMP Responsive Elements (CRE) small molecule agonists, cell-based qHTS assay (AID 1963590)
Procedure, shortened: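 HEK 293T cells stably bearing CRE-bla were plated at 2,000 cells per well and rested 18 h. Compounds, positive controls or DMSO were added for 3 h at 37 C. LiveBLAzer B/G substrate was then loaded for 2 h at room temperature.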

[16] = target: Beta-2 adrenergic receptor (Homo sapiens) (UniProt P07550); assay: Adrenergic beta2 receptor (ADRB2) small molecule antagonists, cell-based qHTS assay (AID 1963592); note: series mostly up to about 92 µM; nearly all actives have a fitted effect of over 50% in size
Procedure, shortened: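 Assay format: CHO-ADRB2 cells, 18-20hr seeding at 37C/5% CO2, then compound plus 1nM isoproterenol agonist mix for 0.5hr RT. Homogeneous time-resolved fluorescence cAMP detection after 1hr, expressed as 665/615 nm ratio.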

[17] = target: D(2) dopamine receptor (Homo sapiens) (UniProt P14416); assay: Dopamine D2 receptor (DRD2) small molecule antagonists, cell-based qHTS assay (AID 1963595; active = well fitted inhibition curve with a large enough effect in the signal ratio in the repeat runs, with a control signal flat; the % refers to the signal ratio)
Procedure, shortened: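 Antagonist mode in DRD2-HEK293 cells: after compound addition with 0.1 mM Ro20-1724, cells received quinpirole (12 nM) and NKH477 (200 nM) for 30 min at room temperature; HTRF cAMP read after 1 h detection.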

[18] = target: D(2) dopamine receptor (Homo sapiens) (UniProt P14416); assay: Dopamine D2 receptor (DRD2) small molecule agonists, cell-based qHTS assay (AID 1963594); note: nearly all actives have a fitted effect of over 35% in size
Procedure, shortened: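 cAMP accumulation in DRD2-HEK293 cells measured by HTRF after 1 h detection; compounds added 10 min before NKH477 (200nM […]) forskolin-analogue stimulation, 30 min at room temperature, with Ro20-1724 present at 0.1 mM final.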

Chain of 5-hydroxytryptamine receptor 2A (Homo sapiens) (P28223 whole entry, looked up): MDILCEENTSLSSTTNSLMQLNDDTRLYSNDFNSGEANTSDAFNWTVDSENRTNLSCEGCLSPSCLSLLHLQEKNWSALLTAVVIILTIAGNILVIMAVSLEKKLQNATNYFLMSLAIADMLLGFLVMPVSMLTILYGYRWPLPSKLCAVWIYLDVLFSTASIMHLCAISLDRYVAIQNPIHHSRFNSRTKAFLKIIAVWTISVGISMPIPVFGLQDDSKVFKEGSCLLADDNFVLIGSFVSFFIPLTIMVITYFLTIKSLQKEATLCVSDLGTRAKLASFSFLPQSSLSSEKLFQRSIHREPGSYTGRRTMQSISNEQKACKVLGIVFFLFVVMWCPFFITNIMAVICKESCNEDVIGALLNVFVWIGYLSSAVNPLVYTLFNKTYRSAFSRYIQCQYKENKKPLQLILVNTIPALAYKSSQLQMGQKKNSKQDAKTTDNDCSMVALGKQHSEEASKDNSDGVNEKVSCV
Chain of D(2) dopamine receptor (Homo sapiens) (P14416 whole entry, looked up): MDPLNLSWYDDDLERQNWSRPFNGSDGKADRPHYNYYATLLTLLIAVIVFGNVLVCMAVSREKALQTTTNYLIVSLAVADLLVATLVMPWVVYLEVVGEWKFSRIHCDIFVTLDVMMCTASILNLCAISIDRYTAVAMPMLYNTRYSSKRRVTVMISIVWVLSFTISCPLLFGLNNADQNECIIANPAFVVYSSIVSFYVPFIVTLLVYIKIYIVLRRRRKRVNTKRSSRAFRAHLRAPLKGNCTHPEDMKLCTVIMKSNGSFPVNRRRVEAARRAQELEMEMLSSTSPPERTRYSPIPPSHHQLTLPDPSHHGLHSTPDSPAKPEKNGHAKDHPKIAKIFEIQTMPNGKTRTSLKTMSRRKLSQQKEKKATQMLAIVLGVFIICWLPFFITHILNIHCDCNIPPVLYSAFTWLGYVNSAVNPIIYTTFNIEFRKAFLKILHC
Chain of Gonadotropin-releasing hormone receptor (Homo sapiens) (P30968 whole entry, looked up): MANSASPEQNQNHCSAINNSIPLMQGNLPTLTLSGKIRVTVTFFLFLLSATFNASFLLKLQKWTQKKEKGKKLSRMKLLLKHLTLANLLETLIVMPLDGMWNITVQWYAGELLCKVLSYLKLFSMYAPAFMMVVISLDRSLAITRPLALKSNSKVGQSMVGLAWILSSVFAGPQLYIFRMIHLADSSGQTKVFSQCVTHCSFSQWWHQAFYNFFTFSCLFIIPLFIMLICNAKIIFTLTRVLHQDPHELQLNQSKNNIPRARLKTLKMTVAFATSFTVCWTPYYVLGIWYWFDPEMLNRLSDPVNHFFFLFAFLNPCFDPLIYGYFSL
Chain of KiSS-1 receptor (Homo sapiens) (Q969F8 whole entry, looked up): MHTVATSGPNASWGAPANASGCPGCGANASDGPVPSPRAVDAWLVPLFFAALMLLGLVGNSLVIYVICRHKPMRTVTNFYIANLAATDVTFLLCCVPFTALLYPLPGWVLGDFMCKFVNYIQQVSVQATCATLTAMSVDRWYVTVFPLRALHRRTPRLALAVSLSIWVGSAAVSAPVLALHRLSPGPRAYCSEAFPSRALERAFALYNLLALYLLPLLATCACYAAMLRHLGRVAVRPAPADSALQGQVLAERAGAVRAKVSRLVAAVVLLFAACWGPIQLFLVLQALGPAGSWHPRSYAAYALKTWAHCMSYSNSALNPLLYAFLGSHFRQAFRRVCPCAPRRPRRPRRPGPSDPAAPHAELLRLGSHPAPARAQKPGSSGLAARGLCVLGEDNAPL
Chain of Beta-2 adrenergic receptor (Homo sapiens) (P07550 whole entry, looked up): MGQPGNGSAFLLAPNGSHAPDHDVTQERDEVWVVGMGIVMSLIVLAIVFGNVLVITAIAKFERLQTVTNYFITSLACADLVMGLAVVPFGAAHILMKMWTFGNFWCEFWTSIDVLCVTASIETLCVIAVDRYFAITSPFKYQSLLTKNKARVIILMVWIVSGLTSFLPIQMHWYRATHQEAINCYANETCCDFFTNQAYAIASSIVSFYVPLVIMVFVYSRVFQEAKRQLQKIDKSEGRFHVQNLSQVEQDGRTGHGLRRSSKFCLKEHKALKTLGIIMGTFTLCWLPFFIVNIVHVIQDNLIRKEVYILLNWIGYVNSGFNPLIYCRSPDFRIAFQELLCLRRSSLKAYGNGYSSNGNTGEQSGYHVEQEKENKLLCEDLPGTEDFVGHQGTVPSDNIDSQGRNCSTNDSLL
Chain of Muscarinic acetylcholine receptor M1 (Homo sapiens) (P11229 whole entry, looked up): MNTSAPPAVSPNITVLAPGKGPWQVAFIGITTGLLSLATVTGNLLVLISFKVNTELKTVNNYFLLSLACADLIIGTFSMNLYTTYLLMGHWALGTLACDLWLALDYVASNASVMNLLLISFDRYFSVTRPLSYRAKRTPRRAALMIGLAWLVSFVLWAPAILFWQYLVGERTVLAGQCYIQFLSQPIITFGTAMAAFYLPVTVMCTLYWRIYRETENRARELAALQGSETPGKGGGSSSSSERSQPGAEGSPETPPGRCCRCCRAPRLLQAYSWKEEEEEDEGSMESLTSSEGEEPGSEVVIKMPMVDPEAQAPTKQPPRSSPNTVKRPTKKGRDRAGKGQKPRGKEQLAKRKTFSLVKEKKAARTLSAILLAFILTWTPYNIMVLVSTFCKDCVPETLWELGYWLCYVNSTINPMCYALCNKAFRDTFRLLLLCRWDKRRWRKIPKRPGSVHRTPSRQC

Row | Structure (SMILES) | Potency [1] | Potency [2] | Potency [3] | Potency [4] | Potency [5] | Potency [6] | Potency [7] | Potency [8] | Potency [9] | Potency [10] | Potency [11] | Potency [12] | Potency [13] | Potency [14] | Potency [15] | Potency [16] | Potency [17] | Potency [18]
1 | O=C1OC2(c3ccc(O)cc3Oc3cc(O)ccc32)c2ccc(N=C=S)cc21 | inactive | 14.1 µM (active) | 44.4 µM (active) | 39.6 µM (active) | inactive | inactive | inactive | inactive | 17.7 µM (active) | inactive | 22.3 µM (active) | inactive | inactive | – | – | – | – | –
2 | C=CC(C)(C)CC(=O)OC | inactive | inactive | inactive | inactive | inactive | inactive | – | – | inactive | – | – | – | – | inactive | inactive | inactive | inactive | –
3 | C=CCCC(=O)O | inactive | inactive | inactive | inactive | inactive | inactive | – | – | inactive | inactive | inactive | inactive | inactive | inactive | – | inactive | inactive | inactive
4 | Cc1onc(-c2ccccc2)c1-c1ccc(S(N)(=O)=O)cc1 | inactive | inactive | inactive | inactive | inactive | inactive | inactive | – | – | – | – | inactive | inactive | – | inactive | inactive | inactive | inactive
5 | CC(=O)CCC1=C(C)CCCC1(C)C | inactive | inactive | inactive | inactive | inactive | inactive | – | – | inactive | inactive | – | inactive | inactive | inactive | inactive | inactive | – | –
6 | O=C1c2c(O)ccc([N+](=O)[O-])c2C(=O)c2c([N+](=O)[O-])ccc(O)c21 | 6.06 µM (active) | 17.2 µM (active) | inactive | inactive | 18 µM (active) | 20.2 µM (active) | 5.71 µM (active) | – | inactive | inactive | inactive | – | – | – | – | – | – | –
7 | CC(=O)c1ccc2c(c1)Cc1ccccc1-2 | inactive | inactive | inactive | inactive | inactive | inactive | – | – | inactive | inactive | inactive | inactive | – | inactive | – | inactive | inactive | inactive
8 | CCN(CC)CCOc1ccc2c(c1)C(=O)c1cc(OCCN(CC)CC)ccc1-2 | 33.5 µM (active) | inactive | inactive | inactive | inactive | inactive | – | – | inactive | inactive | inactive | 29.8 µM (active) | – | inactive | inactive | – | – | –
9 | CC(=O)OCC(=O)[C@@]1(O)CC[C@H]2[C@@H]3CCC4=CC(=O)CC[C@]4(C)[C@H]3C(=O)C[C@@]21C | inactive | inactive | inactive | inactive | inactive | inactive | inactive | – | – | – | – | – | – | – | inactive | inactive | inactive | inactive
10 | Clc1cccc(-c2cc(Cl)cc(Cl)c2)c1 | inactive | inactive | inactive | inactive | inactive | inactive | – | – | inactive | inactive | inactive | inactive | inactive | inactive | – | inactive | inactive | inactive
11 | Cc1ccc(NC=O)c(C)c1 | inactive | inactive | inactive | inactive | inactive | inactive | inactive | – | – | inactive | inactive | – | inactive | inactive | inactive | inactive | inactive | inactive
12 | Nc1ccc2c3c(cccc13)-c1ccccc1-2 | inactive | 35.1 µM (active) | 55.5 µM (active) | 39.3 µM (active) | inactive | inactive | – | – | 24.8 µM (active) | inactive | 49.5 µM (active) | – | – | inactive | – | inactive | inactive | inactive
13 | Cc1cccc(NC(=S)N(C)C)c1 | inactive | inactive | inactive | inactive | inactive | inactive | – | – | inactive | – | inactive | inactive | inactive | inactive | inactive | – | – | inactive
14 | O=C1c2cccc3c2[C@H](CCC3)CN1[C@@H]1CN2CCC1CC2 | inactive | inactive | inactive | inactive | inactive | inactive | inactive | – | inactive | – | inactive | inactive | – | inactive | inactive | inactive | inactive | –
15 | CC(CC(=O)Cl)CC(C)(C)C (stereo not given) | inactive | inactive | inactive | inactive | inactive | inactive | inactive | – | – | inactive | inactive | inactive | inactive | – | inactive | inactive | inactive | inactive
16 | CC(C)=CCOc1ccc(/C=C/C(=O)c2ccc(OCC=C(C)C)cc2OCC(=O)O)cc1 | 26.6 µM (active) | inactive | inactive | inactive | inactive | inactive | – | – | inactive | – | inactive | – | inactive | – | – | inactive | inactive | inactive
17 | Cc1c(Cl)c(=O)oc2cc(O)ccc12 | inactive | inactive | inactive | inactive | inactive | inactive | inactive | – | inactive | inactive | inactive | – | – | inactive | – | – | inactive | inactive
18 | Cc1ccc2ccc3cccc4ccc1c2c34 | inactive | inactive | inactive | inactive | inactive | inactive | inactive | – | – | inactive | inactive | inactive | – | inactive | – | inactive | – | inactive
